# Results taken from ChEMBL document CHEMBL4513216, “Probing the Open Global Health Chemical Diversity Library for Multistage-Active Starting Points for Next-Generation Antimalarials” (ACS Infect Dis, 2020).
# Out of some 69,000 compounds screened, about 8,600 (12%) showed an effect of 50% or more. The entries come from a sample that favours strong results as a whole.
# Test system: Plasmodium berghei
# Experiment: Screen against P. berghei liver stage (PbLuc), transformed with Luciferase, at 10uM
# Type: functional, HepG2
# Settings: tested at 10 uM
row,SMILES,INHIBITION
1,Cc1cc(C(F)(F)F)nc(N2CCN(Cc3nccn3C)CC2)n1,74%
2,CC(C)N1[C@H](Cn2cncn2)C[C@@H]2CN(Cc3cccs3)CC[C@@H]21,57.5%
3,CCOC(=O)C1(Cc2ccccc2)CCCN(Cc2nccn2CC)C1 (centres undefined),35.4%
4,CC(C)CC(=O)N1CC(=O)c2sc(Nc3ccc(F)cc3F)nc2C1,63.4%
5,O=C(NCc1ccco1)[C@@H]1CC[C@@H]2[C@@H](CCN2Cc2ccc(F)cc2)O1,5.87%
6,Cc1cc(C)n(CC(=O)N2Cc3cnc(C(C)(C)C)nc3C2)n1,51.3%
7,Cn1ccnc1CN1CCC(F)(F)C2(CCN(c3cccnc3)C2)C1 (centres undefined),31.2%
8,CC(=O)Nc1ccsc1C(=O)N1CC[C@H]2CC[C@@H](C1)N2C,33.3%
9,COC(=O)c1ccc(N2CCN(C(=O)c3ccco3)C(C)C2)cc1 (centres undefined),-34%
10,CN1CCN(C(=O)c2cncc(CC3CCCN(C)C3)c2)CC1 (centres undefined),37%
11,O=C1NC2(CCCCC2)c2nnnn2-c2ccc(Br)cc21,42.4%
12,Cc1ccc(CN(CC(=O)N2CCOC(C)C2)C2CC2)cc1 (centres undefined),-59.4%
13,CC(C)c1ccc(CNC(C)c2ccc(S(C)(=O)=O)cc2)cc1 (centres undefined),6.39%
14,CN1CCN(C(=O)c2cc(-c3cnc(N4CCCC4)nc3)cn2C)CC1,-2.17%
15,Cc1noc(CCCC(=O)NCC2CCS(=O)(=O)C2)n1 (centres undefined),-7.35%
16,COc1ccc(Cl)cc1C(=O)N1C[C@@H](NC(=O)N(C)C)[C@H](C(C)C)C1,0.76%
17,Cc1ccnc(CC(C)N(C)c2cc(C3CCNCC3)nc(C)n2)c1 (centres undefined),36.9%
18,Cn1ccnc1CN1CCN(Cc2ccc(C#N)cc2F)CC1,15.15%
19,N#Cc1cccn(CCOc2ccc(Cl)cc2)c1=O,77.2%
20,O=C1OC2(CCN(C(=O)C3NCCc4[nH]cnc43)CC2)c2ccccc21 (centres undefined),23.5%
21,O=C(Nc1ccc(Cl)cc1C(=O)NCCN1CCOCC1)c1ccco1,32.3%
22,Cc1ccc(-c2cnnc(N3CCCC3c3nccs3)n2)o1 (centres undefined),12.6%

row,SMILES,INHIBITION
1,CC(C)N(C)Cc1noc2c1CN(C(=O)c1ccsc1)CC2,-18.5%
2,CN1CCCN(C(=O)c2ccnn2-c2ccc3ccccn23)CC1,53.9%
3,c1ccc2c(CC3CN(Cc4nccs4)CCO3)cccc2c1 (centres undefined),53.3%
4,Cc1nc(CO[C@@H]2CN(Cc3cnn(C)c3)[C@@H]3COC[C@@H]32)cs1,50.1%
5,C[C@]1(O)CCN(Cc2c[nH]cn2)C[C@@H]1Oc1cccc(F)c1,32.3%
6,O=C(c1cccc(Cn2ccnc2)c1)N1CCCC(n2ccnc2)C1 (centres undefined),22.3%
7,O=C(c1cc2cccc(F)c2[nH]1)N1C[C@@H](O)[C@H](N2CCOCC2)C1,-9.08%
8,COCC1CN(C(=O)Cc2ccccn2)Cc2ncnn2C1 (centres undefined),64.9%
9,Nc1nccc(C2CCN(CC3CC3)C2)n1 (centres undefined),20.2%
10,NC(=O)CN(Cc1ncc(-c2ccc(Cl)cc2)o1)C1CCCC1,-46.6%
11,CC(NC(=O)NC1CC1)c1nc(-c2ccccc2)cs1 (centres undefined),11.5%
12,CCN1CCN(Cc2nc(CCc3ccccc3)n[nH]2)CC1,56.5%
13,Cc1ncc(C(=O)NC2CCc3nccn3C2)c(C(C)C)n1 (centres undefined),11.6%
14,COc1ccc(C(=O)CCc2nc(C3CC3)no2)cc1F,-19.1%
15,CCOCC1CN(CC2CCC2)Cc2nnn(CC3CC3)c21 (centres undefined),44.4%
16,Cn1ccnc1CN1CCCN(Cc2noc(C3CC3)n2)CC1,11.2%
17,CN(C)CCN1C[C@@H]2CN(C(=O)c3ccsc3)C[C@@H]2C1=O,3.47%
18,Cc1cc(CNc2ccc(-c3nc(C4CC4)no3)cn2)no1,-28.3%
19,O=C(c1c[nH]c(=O)[nH]1)N1CCc2ccccc21,90.7%
20,O=C1CNc2ncnc(N3CCN(Cc4ccccc4F)CC3)c2N1,39.1%
21,COCC(=O)N1CC[C@H]2C[C@H](c3nc(C)no3)O[C@@H]2C1,-41.2%
22,Cc1cc(C)n(CC2CN(Cc3nnc(C)o3)CCO2)n1 (centres undefined),5.1%

row,SMILES,INHIBITION
1,Cc1c(Cl)cccc1NC(=O)CN(Cc1cccnc1)C(C)C,73.2%
2,O=C1COC2(CCN(CC3CC3)CC2)CN1c1ccsc1,78.8%
3,COc1cc2c(cc1C1CC(=O)NCc3nc(N(C)C)sc31)CCC2 (centres undefined),27.6%
4,CN(C)c1ccc(CC2CCN(c3cnccn3)C2)nn1 (centres undefined),0.696%
5,Cn1cnnc1SCC(=O)NC1CC(=O)N(CCc2ccccc2)C1 (centres undefined),-6.18%
6,CCN(Cc1ccncc1)C1CCCN(Cc2ccc(F)cc2Cl)C1 (centres undefined),62.4%
7,COCC(=O)N1CCc2nc(C)nc(NC(C)C)c2CC1,35.8%
8,Cc1nn(C)c(C)c1CN(C)c1nc(C2CCCC2)nc2c1cnn2C,42.6%
9,O=C(Cc1ccsc1)N1CCn2cc(CN3CCCC3)nc2C1,-63.2%
10,Cc1cc(C(=O)N2CCCC3(COCCN(CCN(C)C)C3)C2)no1 (centres undefined),56.1%
11,COc1c(C2CCCN2C(=O)c2csc(C3CC3)n2)c(C)nn1C (centres undefined),-21.5%
12,CN1CCCN(C(=O)c2ccn3ccnc3c2)CC1,-60.7%
13,CCCN1CCCN(C(=O)c2oc(C)nc2C)CC1,2.7%
14,Cc1c(Br)c(C(F)(F)F)nn1C(C)C(=O)O (centres undefined),8.49%
15,CN(CCc1ccccc1)Cc1c(C2CCOCC2)[nH]c2ncccc12,17.125%
16,COCCC(C)NC(=O)N1CCSC(C)(C)C1 (centres undefined),48.3%
17,CN1CCN(c2ccccc2CNC(=O)Cc2ccccc2F)CC1,14.3%
18,Cc1nccc([C@@H]2C[C@@H]3CCN(S(=O)(=O)N(C)C)C[C@H]3O2)n1,26.3%
19,Cc1cc(O)n2nc(C3CCN(C(=O)c4ccccn4)CC3)cc2n1,7.55%
20,Cc1cnn(CC2CCCN2CC(=O)NCc2ccccn2)c1 (centres undefined),-28.9%
21,CC(O)Cc1cn(CC2CCN(C3CCSCC3)CC2)nn1 (centres undefined),57.8%
22,Fc1cnc(N2CC[C@@H](N3CCOCC3)[C@@H]2Cc2ccncc2)nc1,21.6%

row,SMILES,INHIBITION
1,CC[C@@H](c1ccccc1)n1c(CCN)n[nH]c1=O,39%
2,CC(=O)NCCCC(=O)N1CCc2[nH]c(-c3ccccc3)nc2C1,35.8%
3,O=C(N1CCOCC1)N1CCc2ncnc(NC3CC3)c2CC1,26.8%
4,Cc1ccc2nc(C)c(C)c(C(=O)N[C@H]3COC[C@@H]3N3CCCC3)c2c1,59.1%
5,CN(C)[C@@H]1CCN(C(=O)c2ccco2)[C@H]1Cc1cnn(C)c1,33.4%
6,COc1cccc(N2CCN(Cc3nccc(OC)c3OC)CC2=O)c1,11.2%
7,Cc1noc(C2CCCCN2C(=O)NCc2ccco2)n1 (centres undefined),26.4%
8,N[C@H]1CN(S(=O)(=O)Cc2ccccc2)C[C@@H]1C1CC1,-28.7%
9,Cc1cnn(CC2CCCN2C(=O)CCc2cscn2)c1 (centres undefined),19.965%
10,Cc1csc(NC(=O)c2cnc(C3CCNCC3)cn2)n1,24.4%
11,Cc1cc(C2CCCN(C(=O)c3ccc(OCC4CC4)nc3)C2)n[nH]1 (centres undefined),20.4%
12,O=C(c1ccc[nH]1)N1CCCn2c(CN3CCCCC3)nnc2C1,42.1%
13,COCCNC(=O)NC1(c2ccccc2F)CC1,20%
14,c1csc(CN2CCC3(CCCN3CC3CC3)CC2)n1,33%
15,Cc1ncsc1CN1CCn2c(COCC3CC3)cnc2C1C (centres undefined),18.5%
16,COc1cccc(-c2ncc(CN3C[C@H]4CC[C@@H](C3)N(C)C4=O)s2)c1,78.9%
17,O=C(Cc1cccnc1)N1CCC(c2nnc(-c3ccccn3)o2)CC1,1.5235%
18,CC(C)Cc1ncc2c(n1)CN(C(=O)Cn1c(=O)oc3ccccc31)C2,54.5%
19,CN(CC(=O)NC1(C)CCS(=O)(=O)C1)Cc1ccc(F)c(F)c1 (centres undefined),27.6%
20,Cn1cc(CCNC(=O)NCc2ccc3c(c2)OCCO3)cn1,24.5%
21,CCc1nnc2n1CCN(Cc1csc(Cc3ccccc3)n1)C2,19.2%
22,CN1CCC(NC(=O)NCc2csc(Br)c2)CC1,45.9%

row,SMILES,INHIBITION
1,O=C1[C@@H]2CCN(CC3CCOCC3)C[C@@H]2OCCN1c1ccccc1,-37.8%
2,CNc1nc2cn(CCc3ccccc3)c(=O)c-2c[nH]1,-32.1%
3,O=C(c1cc(-c2cn[nH]c2)nc2ccc(F)cc12)N1CCSCC1,51.8%
4,Cc1nc(C)c(CC(=O)Nc2nnc(C(C)C)s2)c(=O)[nH]1,25.75%
5,COCCN(Cc1cnn(C)c1)C(=O)C1CCN(C2CCCCC2)CC1,36.7%
6,CC(C)c1cc(CN(C)C(=O)C(C)N2CCc3ccccc3C2)no1 (centres undefined),63.1%
7,COCCOc1ccc(CNc2nc3ccccc3o2)cn1,-11.5%
8,CCN(CC)CCn1c(=O)oc2ccccc21,-5.1%
9,CC(NC(=O)N(C)Cc1ccncc1)c1nncn1C (centres undefined),13.7%
10,CN(C)C(=O)CN1CCC2(CC1)C[C@@H](O)[C@H](c1ccccc1)NC2=O,22%
11,CCN1C(=O)CCCC12CCCN(C(=O)c1sccc1C)C2 (centres undefined),-17.1%
12,CCOC(=O)CC1CCCCN1C(=O)c1cc(C)on1 (centres undefined),17.5%
13,Cc1csc(C(C)(C)NCc2ncc(-c3ccccc3)o2)n1,-20.3%
14,CCN1C(=O)C(C)(C)c2cc(NC(=O)c3ccn(CC)n3)ccc21,-42.9%
15,CC(C)N1CC[C@H]2[C@H](C[C@@H](Cn3cccn3)N2c2nccs2)C1,54.4%
16,CN(CCO)C[C@@H]1CN(C2CCN(c3ccccc3Cl)CC2)C[C@@H]1CO,55.2%
17,Cn1cc(C2CC(=O)NC23CCN(C(=O)c2cccnc2)CC3)cn1 (centres undefined),33.4%
18,O=c1[nH]cnc2c1CCN(S(=O)(=O)c1cccc(OC(F)(F)F)c1)C2,-23.7%
19,Cc1noc(CN(C)C(=O)c2n[nH]c(N)c2-c2ccccc2)n1,1.98%
20,CN(Cc1nccn1C)C(CO)c1cccc(Br)c1 (centres undefined),33.7%
21,CN(c1ncnc2ccccc12)C1CCCN(c2cccnn2)C1 (centres undefined),52%
